Experimental findings from PubChem BioAssay (Tox21) are described below.

Molecules are shown by their SMILES. Several values for one entry are separate records, joined by “and”; a condition that tells them apart may be missing. Equal values may be shown once. A number with no mark means an inactive call. Records with an inconclusive call do not appear. Activity calls are given as the source filed them. Unless noted, calls come from the whole dose curve; as a rule, active = well fitted curve in the direction sought with a large enough effect in the repeat runs; inconclusive = weak or mixed curves; inactive = no such curve, though single readings can be large; an effect the other way counts as inactive or inconclusive.

A short description of assay [1]: qHTS assay for small molecules that induce genotoxicity in human embryonic kidney cells expressing luciferase-tagged ATAD5 (AID 651632). Note: nearly all actives have a fitted effect of over 15% in size. Note: potency is the fitted concentration of half-maximal effect. The gist of the method: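 HEK293T cells carrying luciferase-tagged ATAD5 were given compound or DMSO vehicle and incubated 16 hr at 37C, 5% CO2. Luciferase activity was read after 30 min at room temperature with Amplite; a rise signals genotoxic stress.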

A short description of assay [2]: qHTS assay for small molecule agonists of the p53 signaling pathway - cell viability (AID 651633; calls by dose curve; note: nearly all actives have a fitted effect of over 30% in size; note: potency is the fitted concentration of half-maximal effect). Summed up:
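p53RE-bla cells, seeded at 4,000 per well and rested 5 h at 37 C/5% CO2, received compounds in DMSO for 16 h at 37 C. CellTiter-Glo was then added, and luminescence was read after 30 min at room temperature to gauge cytotoxicity.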

Assay [3] in a line: qHTS assay for small molecule disruptors of the mitochondrial membrane potential - cell viability (AID 720634; calls by dose curve; note: nearly all actives have a fitted effect of over 20% in size; note: potency is the fitted concentration of half-maximal effect). The gist of the method: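 HepG2 cells, 2,000 per well, attached overnight, then treated 1 hr at 37 C, 5% CO2. Viability read as ATP by CellTiter-Glo luminescence after 30 min at room temperature. Read in the same wells as the m-MPI membrane-potential dye assay.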
Assay [4] is described as follows: qHTS assay to test for compound auto fluorescence at 590 nm (red) in HepG2 cells (AID 720674). Summed up:
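Rose Bengal sodium served as the red fluorophore standard. HepG2 monolayers (overnight attachment, MEM with 10% FBS) were exposed to test compounds for 1 hr at 37 C and read at Ex 540/Em 590 nm.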

Assay [5] in a line: qHTS assay to test for compound auto fluorescence at 460 nm (blue) in HEK293 cells (AID 720678). Summed up:
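Measured: blue fluorescence (Ex 405/Em 460 nm) of compound-treated HEK293 cells, incubated overnight at 37C with 5% CO2 and scaled to triamterene equivalents.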

Assay [6] is described as follows: qHTS assay to test for compound auto fluorescence at 590 nm (red) in HEK293 cells (AID 720679). The gist of the method:
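Using HEK293 cells at 2,000 per well, the screen added 23 nL of each compound after cell attachment and incubated overnight (37C, 5% CO2). The plate reader then captured red-label fluorescence, Ex/Em 540/590nm.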

Assay [7] in a line: qHTS assay to test for compound auto fluorescence at 535 nm (green) in HEK293 cells (AID 720680).
Assay [8] can be described thus: qHTS assay to test for compound auto fluorescence at 460 nm (blue) in HEK293 cell free culture (AID 720681). Summed up:
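Test compounds were pinned into cell-free culture medium (DMEM with 10% FBS) and fluorescence was read directly at Ex/Em 405/460 nm. Signals were expressed as fluorescence equivalents of triamterene, with DMSO vehicle as control.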

Assay [9] is described as follows: qHTS assay to test for compound auto fluorescence at 535 nm (green) in HEK293 cell free culture (AID 720682). Summed up:
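Intrinsic compound fluorescence is measured in culture medium containing 10% FBS, with excitation at 485 nm and detection at 535 nm, referenced to fluorescein.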

The nature of assay [10]: qHTS assay to test for compound auto fluorescence at 590 nm (red) in HepG2 cell free culture (AID 720684). Summed up: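 Red fluorescence (540 nm excitation, 590 nm emission) was measured after compound transfer into cell-free MEM supplemented with 10% FBS. Values are equivalencies against Rose Bengal sodium.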
A short description of assay [11]: qHTS assay to test for compound auto fluorescence at 460 nm (blue) in HepG2 cell free culture (AID 720685). Summed up:
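Compound (23 nL) or DMSO pinned into cell-free MEM with 10% FBS; blue fluorescence read at 405/460 nm excitation/emission, expressed as auto-fluorescence equivalency to triamterene.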

Assay [12] is described as follows: qHTS assay to test for compound auto fluorescence at 535 nm (green) in HepG2 cell free culture (AID 720686).
Assay [13] is described as follows: qHTS assay to test for compound auto fluorescence at 460 nm (blue) in HepG2 cells (AID 720687). The gist of the method: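 Cells (2,000/well in MEM with 10% FBS) attached overnight at 37 C, then were exposed to compound or DMSO for 1 hr at 37 C, 5% CO2. Fluorescence read at Ex/Em 405/460 nm, expressed as triamterene-equivalent signal.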
The target in assay [14] is Glucocorticoid receptor (Homo sapiens) (UniProt P04150). Put plainly: qHTS assay to identify small molecule agonists of the glucocorticoid receptor (GR) signaling pathway (AID 720691; active = well fitted activation curve with a large enough effect in the signal ratio in the repeat runs, not every such curve was filed as active; the % refers to the signal ratio). The gist of the method:
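GR-bla HeLa cells carrying a GRE-driven beta-lactamase reporter, exposed to compounds for 18 h at 37 C. Reporter activation read as fluorescence after 2 h with LiveBLAzer B/G FRET substrate at room temperature.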

For assay [15] the target is unchanged. Put plainly: qHTS assay to identify small molecule antagonists of the glucocorticoid receptor (GR) signaling pathway (AID 720692; active = well fitted inhibition curve with a large enough effect in the signal ratio in the repeat runs, not every such curve was filed as active; the % refers to the signal ratio; note: potency is the fitted concentration of half-maximal effect). Summed up: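 GR-bla HeLa cells carrying a GRE-driven beta-lactamase reporter received compound after 4 h plating, then dexamethasone (5 nM final). After 18 h at 37C, the FRET substrate was loaded for 2 h at room temperature and fluorescence read.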

A short description of assay [16]: qHTS assay for small molecule disruptors of the mitochondrial membrane potential (AID 720635). Note: potency is the fitted concentration of half-maximal effect. The gist of the method: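 HepG2 cells (2,000/well) attached overnight at 37C, then took compound for 1 hr at 37C, 5% CO2. Mito-MPS dye was added for 30 min; fluorescence was read at 490/535 nm (monomers) and 540/590 nm (aggregates).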
Assay [17] is described as follows: qHTS assay to test for compound auto fluorescence at 590 nm (red) in HEK293 cell free culture (AID 720683). Summed up:
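Tox21 10K library compounds were pinned into cell-free DMEM with 10% FBS and fluorescence was read at excitation 540 nm. Activity is expressed as Rose Bengal sodium equivalency.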

A short description of assay [18]: qHTS assay to test for compound auto fluorescence at 535 nm (green) in HepG2 cells (AID 720675).
A short description of assay [19]: qHTS assay for small molecules that induce genotoxicity in human embryonic kidney cells expressing luciferase-tagged ATAD5 - cell viability (AID 651634; calls by dose curve; note: nearly all actives have a fitted effect of over 25% in size). The gist of the method: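 HEK293T cells carrying luciferase-tagged ATAD5, 2,000 cells/well, exposed to compound for 15.5 hr at 37C. Viability read as live-cell protease activity by CellTiter-Fluor fluorescence after 30 min at 37C.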
% is set by controls: 0 for no effect and ±100 for the full control effect.

Sequence of Glucocorticoid receptor (Homo sapiens) (P04150 whole entry, looked up): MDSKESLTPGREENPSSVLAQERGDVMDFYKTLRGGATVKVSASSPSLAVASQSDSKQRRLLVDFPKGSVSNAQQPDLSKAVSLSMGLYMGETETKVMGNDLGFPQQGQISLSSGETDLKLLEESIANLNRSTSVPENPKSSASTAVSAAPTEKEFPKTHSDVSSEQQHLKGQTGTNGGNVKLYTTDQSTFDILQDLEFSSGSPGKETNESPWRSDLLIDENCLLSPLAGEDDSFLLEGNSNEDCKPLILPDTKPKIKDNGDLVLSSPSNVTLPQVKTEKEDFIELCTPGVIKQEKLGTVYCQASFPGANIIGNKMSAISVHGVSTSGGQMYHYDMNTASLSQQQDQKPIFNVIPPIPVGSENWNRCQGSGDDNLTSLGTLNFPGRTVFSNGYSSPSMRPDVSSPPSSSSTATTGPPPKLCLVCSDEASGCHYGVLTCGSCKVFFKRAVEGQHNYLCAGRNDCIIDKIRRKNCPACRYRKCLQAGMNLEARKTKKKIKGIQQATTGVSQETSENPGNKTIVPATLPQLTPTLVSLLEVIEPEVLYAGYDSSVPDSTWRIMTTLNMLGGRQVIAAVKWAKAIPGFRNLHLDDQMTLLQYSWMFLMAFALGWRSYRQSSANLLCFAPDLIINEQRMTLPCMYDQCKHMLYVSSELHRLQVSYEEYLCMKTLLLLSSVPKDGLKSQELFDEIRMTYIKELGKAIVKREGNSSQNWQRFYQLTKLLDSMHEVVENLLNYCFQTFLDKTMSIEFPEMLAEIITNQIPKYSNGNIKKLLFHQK

With `CN(C)c1ccc(N=O)cc1`, the Potency in assay [1] is 21.8 µM (active) and 68.6 µM (active); in assay [2] it was 21.8 µM (active); in [3] it was 17.3 µM (active) and 48.6 µM (active); in assay [15] it was 38.9 µM (active). Moreover, the compound was called inactive in assay [4], in assay [5], in [6], in [7], in [8] and in assay [9]. Moreover, the compound was classed as inactive in assay [10], in assay [11], in assay [12] and in assay [13]. The Potency entry in assay [14] was “inactive”.
Turning to `C[Si](Cn1cncn1)(c1ccc(F)cc1)c1ccc(F)cc1`, the Potency entry in assay [1] is “inactive”. For the same compound, the Potency in assay [3] is 31.6 µM (active); in assay [16] it was 56.3 µM (active) and 27.3 µM (active). The compound was classed as inactive in [4], in assay [5], in assay [6], in assay [7], in assay [8] and in assay [9]. The result in assay [17], in assay [10], in [11], in assay [12] and in assay [13] was inactive.
`O=C(N/N=C/c1ccc([N+](=O)[O-])o1)c1cc([N+](=O)[O-])cc([N+](=O)[O-])c1O`: the Potency result in assay [1], in assay [3] and in assay [15] was “inactive” each time. The Potency in [2] is 26.6 µM (active). The compound was called inactive in assay [4], in [18], in assay [5], in assay [6], in assay [7] and in assay [8]. Moreover, the result in assay [9], in [17], in [10], in [11], in assay [12] and in [13] was inactive.
For the compound `CCOP(=O)(O)C(N)=O`, the Potency result in assay [1], in [2], in assay [3], in assay [14] and in [15] was “inactive” throughout. In addition, in assay [16], the Potency is 3.44 µM (active). Also, the compound was classed as inactive in assay [4], in assay [5], in assay [6], in assay [7], in assay [8] and in [9]. Also, the call in [17], in assay [10], in assay [11], in assay [12] and in assay [13] was inactive.
For the compound `Clc1ccccc1`, the Potency entry in assay [1], in [2], in assay [3], in assay [16], in assay [14] and in assay [15] was “inactive” throughout. For the same compound, the compound was classed as inactive in assay [4], in assay [18], in assay [5], in assay [6], in assay [7] and in assay [8]. Besides, the compound was classed as inactive in assay [9], in assay [10], in assay [11], in assay [12] and in [13].
Regarding `Nc1c(Br)cc(Br)c2c1C(=O)c1ccccc1C2=O`, the Potency entry in assay [1], in [19] and in assay [3] was “inactive” throughout. In addition, the Potency in assay [16] was 2.29 µM (active). Moreover, the fluorescence, relative to Rose Bengal in [4] is -0.0013% [at 18.6 µM]. Also, the fluorescence, % of fluorescein control in assay [18] is 0.0991% [at 18.6 µM]; in assay [12], -0.0249% [at 18.6 µM]. Also, the fluorescence, % of triamterene in [5] is -0.127% [at 18.6 µM]. Further, the fluorescence, % of fluorescent control in [6] was -0.009% [at 18.6 µM]; in assay [8], -0.168% [at 18.6 µM]; in assay [17] it was -0.754% [at 18.6 µM]; in [11], -0.366% [at 18.6 µM]; in assay [13], -0.122% [at 18.6 µM]. In assay [7], the fluorescence, % of fluorescein was -0.0125% [at 18.6 µM]. The activity change in assay [9] was 0.0661% [at 18.6 µM]. The fluorescence, % of Rose Bengal in [10] is -0.122% [at 18.6 µM].
For `O=[N+]([O-])c1cc(Cl)c(Cl)cc1Cl`, the Potency result in assay [1], in [2], in assay [3], in [14] and in assay [15] was “inactive” throughout. Further, the outcome in [4], in assay [18], in assay [5], in [6], in assay [7] and in assay [8] was inactive. In addition, the outcome in assay [9], in assay [17], in [10], in assay [11], in assay [12] and in assay [13] was inactive.
On to `CC[N+]1(CCOC(=O)C(O)(c2ccccc2)c2ccccc2)CCCCC1`, for which the Potency entry in assay [1], in assay [19], in [3], in assay [16] and in assay [14] was “inactive” each time. Also, the result in assay [4], in assay [5], in [6], in assay [7], in assay [8] and in assay [9] was inactive. Moreover, the result in assay [17], in [10], in [11], in assay [12] and in [13] was inactive.
